Among the data in PubChem BioAssay (NCATS) are Potency values, retold here.

Assay in all cases: qHTS profiling for inhibitors of Plasmodium falciparum proliferation (AID 504749); also: nearly all actives have a fitted effect of over 60% in size
Common to all, as to settings: P. falciparum in erythrocytes, SYBR Green DNA, 72 h; series mostly up to 28.7 µM
(In qHTS, concentration-response curves come from the screen itself.)

The subject of one test is CP217. The essentials:
(§1)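 Parasite proliferation within erythrocytes, 72 h exposure. Endpoint: SYBR Green I fluorescence after overnight lysis at room temperature. Controls: 0.29 uM artemisinin, DMSO.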

Another test concerns CP237. In a few lines: as §1
The subject of a further test is CP238. In a few lines:
as §1

A further test concerns CP247. In a few lines: as §1
For another test, the system named is CP250. The essentials:
as §1

The test system of another test is CP252. In a few lines:
as §1

Another test concerns CP256. The essentials:
as §1

A further test has as its system CP260. In a few lines:
as §1

The subject of another test is CP262. The essentials:
as §1

For the next test, the system named is CP265. In a few lines:
as §1

Records with an inconclusive call do not appear. Active and inactive are the calls of the source. Calls follow the shape of the dose curve; as a rule, active = well fitted inhibition curve with a large enough effect; inconclusive = small, poorly fitted or top-dose-only effect; inactive = flat fitted curve, though single readings scatter.
Potency is read from the fitted curve at half-maximal effect.

Take `CCC(C(=O)O)C1CCC(C)C(C(C)C(O)C(C)C(=O)C(CC)C2OC3(C=CC(O)[C@@]4(CC[C@](C)(C5CC[C@@](O)(CC)C(C)O5)O4)O3)C(C)CC2C)O1` (stereo not given in full): the Potency with CP217 was 1120 nM (active); with CP237 it was 447 nM (active); in the test with CP238 it was 1120 nM (active); with CP247, 891 nM (active); with CP250, 1120 nM (active); in the test on CP252 it was 891 nM (active). The Potency in the test with CP256 was 2000 nM (active); in the test on CP260, 631 nM (active); with CP262, 849 nM (active); in the test on CP265, 1260 nM (active).

For the molecule `Nc1nc2c(c(=O)[nH]1)N(C=O)[C@H](CNc1ccc(C(=O)N[C@@H](CCC(=O)O)C(=O)O)cc1)CN2`, the Potency entry with CP217, with CP237, with CP238, with CP247, with CP250 and in the test on CP252 was “inactive” each time. Further, the Potency entry with CP256, in the test on CP260, with CP262 and in the test on CP265 was “inactive” each time.

For the molecule `CCCCCCCCCCCC(CC1OC(=O)C1CCCCCC)OC(=O)C(CC(C)C)NC=O` (stereo not given), the Potency is 2240 nM (active) in the test with CP217; 794 nM (active) in the test with CP237; 708 nM (active) in the test with CP238; 398 nM (active) in the test with CP247; 447 nM (active) in the test on CP250; 794 nM (active) in the test on CP252. Further, the Potency with CP256 was 708 nM (active); in the test with CP260, 794 nM (active); in the test on CP265 it was 631 nM (active). In addition, the Potency result with CP262 was “inactive”.

`OCC(O)C(O)C(O)CO` (stereo not given): the Potency entry in the test with CP217, with CP237, in the test on CP238, in the test with CP247, in the test with CP250 and with CP252 was “inactive” in each case. Also, the Potency result in the test on CP256, in the test on CP260, in the test with CP262 and in the test with CP265 was “inactive” in each case.

Turning to `COc1ccc([C@@H]2CNC(=O)C2)cc1OC1CCCC1`, the Potency entry in the test with CP217, with CP237, with CP238, in the test on CP247, in the test on CP250 and with CP252 was “inactive” in each case. In addition, the Potency result in the test on CP256, in the test on CP260, with CP262 and with CP265 was “inactive” throughout.

For `COc1ccc2c(c1OC)C(=O)OC2[C@H]1c2c(cc3c(c2OC)OCO3)CCN1C` (stereo not given in full), the Potency result in the test on CP217, with CP237, in the test on CP238, in the test on CP247, in the test on CP250 and in the test with CP252 was “inactive” in each case. Moreover, the Potency entry with CP256, in the test on CP260, in the test on CP262 and in the test on CP265 was “inactive” in each case.

As for `COc1cccc2c1C(=O)c1c(O)c3c(c(O)c1C2=O)C[C@@](O)(C(=O)CO)C[C@@H]3O[C@H]1C[C@H](N)[C@H](OC2CCCCO2)[C@H](C)O1` (stereo not given in full), the Potency was 4470 nM (active) with CP217; 2240 nM (active) in the test with CP237; 5010 nM (active) in the test on CP238; 3550 nM (active) with CP247; 2510 nM (active) in the test with CP250; 11200 nM (active) in the test with CP252. Also, the Potency with CP256 is 8910 nM (active); with CP260, 2240 nM (active); with CP265 it was 8910 nM (active). For the same molecule, the Potency result in the test with CP262 was “inactive”.
